Inconclusive results are not listed. Values without a mark were called inactive. The source made the active and inactive calls. Unless noted, the call rests on the fitted dose curve; in most records, active means well fitted curve in the direction sought with a large enough effect in the repeat runs; inconclusive means weak or mixed curves; inactive means no such curve, though single readings can be large; an effect the other way counts as inactive or inconclusive.

Assay [1] is described as follows: qHTS assay to identify small molecule antagonists of the thyroid receptor (TR) signaling pathway - cell viability counter screen (AID 743064). Further: nearly all actives have a fitted effect of over 50% in size. Further: potency means the concentration at half of the fitted maximal effect. The following applies: GH3.TRE-Luc viability, CellTiter-Fluor, 24 h; series mostly up to 70.3 µM. The method, boiled down: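 Same-well viability check: GH3.TRE-Luc cells stimulated with 1 nM T3 alongside test compound for 23.5 h, followed by CellTiter-Fluor fluorescence.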
A general note: qHTS replaces the single test concentration by a dilution series.

Assay [2] concerns thyroid hormone receptor (rat, GH3 cells). The assay can be described thus: qHTS assay to identify small molecule agonists of the thyroid receptor (TR) signaling pathway (AID 743066; calls by dose curve). The following applies: GH3.TRE-Luc cells, TR agonist luciferase, 24 h; series mostly up to 83.9 µM.
Assay [3] is described as follows: qHTS assay to identify small molecule antagonists of the estrogen receptor alpha (ER-alpha) signaling pathway - cell viability counter screen (AID 743074; calls by dose curve;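 further: HEK293 cells carrying ER-alpha-UAS-bla reporter stimulated with 17beta-estradiol; nearly all actives have a fitted effect of over 45% in size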). The following applies: ERalpha-bla HEK293 viability, CellTiter-Glo luminescence, 18 h; series mostly up to 69.4 µM.
Assay [4] concerns the target Estrogen receptor (Homo sapiens) (UniProt P03372). Kind of assay: qHTS assay to identify small molecule agonists of the estrogen receptor alpha (ER-alpha) signaling pathway (AID 743075; calls by dose curve;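 further: HEK293 GripTite cells with ER-alpha and UAS-driven beta-lactamase reporter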). The following applies: HEK293 ER-alpha-UAS-bla, beta-lactamase FRET ratio, 18 h; series mostly up to 70.1 µM.
The target is the same in assay [5]. Kind of assay: qHTS assay to identify small molecule agonists of the estrogen receptor alpha (ER-alpha) signaling pathway using the BG1 cell line (AID 743079). Further: nearly all actives have a fitted effect of over 20% in size. Further: potency means the concentration at half of the fitted maximal effect. The following applies: BG1Luc4E2 cells, ERE-luciferase agonist, 22 h; series mostly up to 70.3 µM.
Assay [6] in a line: qHTS assay to identify small molecule antagonists of the estrogen receptor alpha (ER-alpha) signaling pathway using the BG1 cell line - cell viability counter screen (AID 743081).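 Further: compound given together with 17beta-estradiol as the ER stimulus; nearly all actives have a fitted effect of over 45% in size.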 The following applies: BG1Luc4E2 viability, CellTiter-Fluor, 22 h; series mostly up to 70.3 µM.
The next assay concerns the target Aromatase (Homo sapiens) (UniProt P11511). The assay can be described thus: qHTS assay to identify aromatase inhibitors (AID 743083). Further: nearly all actives have a fitted effect of over 55% in size. The following applies: MCF-7 aro ERE, testosterone-driven ERE luciferase, 24 h; series mostly up to 70.3 µM.
Assay [7] is described as follows: qHTS assay to identify aromatase inhibitors - cell viability counter screen (AID 743084).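 Further: cells stimulated with testosterone during compound exposure; nearly all actives have a fitted effect of over 55% in size.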 The following applies: MCF-7 aro ERE viability, CellTiter-Fluor, 24 h; series mostly up to 70.3 µM.
The target of assay [8] is Aryl hydrocarbon receptor (Homo sapiens) (UniProt P35869). Kind of assay: qHTS assay to identify small molecule that activate the aryl hydrocarbon receptor (AhR) signaling pathway (AID 743085). Further: nearly all actives have a fitted effect of over 15% in size. Further: potency means the concentration at half of the fitted maximal effect.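 On activation: HG2L7.5c1 human HepG2 liver cells with stably integrated DRE-driven firefly reporter.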 The following applies: HepG2 AhR-luc (HG2L7.5c1), luciferase, 24 h; series mostly up to 70.3 µM. The method, boiled down: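 Reporter assay in engineered HepG2 line HG2L7.5c1, whose plasmid carries twenty dioxin responsive elements upstream of firefly luciferase. Treatment lasted 24 h at 37C; ONE-Glo luminescence gauged induction.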

Assay [9] can be described thus: qHTS assay to identify small molecule that activate the aryl hydrocarbon receptor (AhR) signaling pathway - cell viability counter screen (AID 743086).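 Further: HepG2 liver cells carrying the AhR DRE luciferase reporter; nearly all actives have a fitted effect of over 45% in size.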 The following applies: HepG2-AhR-luc viability, CellTiter-Fluor, 24 h; series mostly up to 70.3 µM. The essentials:
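Cytotoxicity counter screen: CellTiter-Fluor signal (30 min, 37 C) in 4000 HepG2 cells/well carrying the DRE-luciferase reporter, following 24 h compound exposure at 37 C.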

The target in assay [10] is Peroxisome proliferator-activated receptor gamma (Homo sapiens) (UniProt P37231). The assay can be described thus: qHTS assay to identify small molecule agonists of the peroxisome proliferator-activated receptor gamma (PPARg) signaling pathway (AID 743094; active means well fitted activation curve with a large enough effect in the signal ratio in the repeat runs, not every such curve was filed as active; the % refers to the signal ratio). The following applies: HEK293H PPARg-UAS-bla, beta-lactamase FRET ratio, 17 h; series mostly up to 57 µM. The method, boiled down:
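GeneBLAzer PPARg UAS-bla HEK293H cells were plated, rested 5 h, then exposed to compounds for 17 h at 37C. Beta-lactamase activity was read by LiveBLAzer B/G FRET substrate fluorescence after 1 h at room temperature.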

Assay [11] has the same target. Kind of assay: qHTS assay to identify small molecule antagonists of the peroxisome proliferator-activated receptor gamma (PPARg) signaling pathway (AID 743191; calls by dose curve; further: nearly all actives have a fitted effect of over 30% in size). The following applies: HEK293H PPARg-UAS-bla, beta-lactamase ratio, antagonist, 17 h; series mostly up to 62.6 µM. The method, boiled down:
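Beta-lactamase reporter under UAS control in HEK293H PPARg-bla cells; compound treatment 17 h at 37C. Read-out: fluorescence intensity after 1 h room-temperature incubation with LiveBLAzer B/G FRET substrate.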

Assay [12] is described as follows: qHTS assay to identify small molecule antagonists of the peroxisome proliferator-activated receptor gamma (PPARg) signaling pathway - cell viability counter screen (AID 743194). Further: nearly all actives have a fitted effect of over 55% in size. The following applies: PPARg-bla HEK293H viability, CellTiter-Glo luminescence, 17 h, co-treated with 50 nM rosiglitazone; series mostly up to 62.6 µM. The method, boiled down: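 Viability was measured as CellTiter-Glo luminescence in GeneBLAzer PPARg UAS-bla HEK293H cells. These cells had been exposed 17 h at 37 C to compounds together with rosiglitazone at 50 nM final, with the beta-lactamase readout taken in the same wells.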

Assay [13] in a line: qHTS assay for small molecule agonists of the antioxidant response element (ARE) signaling pathway - cell viability counter screen (AID 743203; calls by dose curve; further: nearly all actives have a fitted effect of over 55% in size). The following applies: ARE-bla HepG2 viability, CellTiter-Glo luminescence, 16 h; series mostly up to 73.3 µM. The essentials: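 ARE-bla HepG2 cells were plated, rested 5 h at 37C/5% CO2, then exposed to compounds in DMSO for 16 h. Viability was read as CellTiter-Glo luminescence after 30 min at room temperature, in the same wells as the ARE screen.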

Assay [14] can be described thus: qHTS assay for small molecule activators of the heat shock response signaling pathway - cell viability counter screen (AID 743209). Further: nearly all actives have a fitted effect of over 50% in size. The following applies: HSE-bla HeLa viability, CellTiter-Glo luminescence, 5 h; series mostly up to 62.6 µM. The essentials: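 HSE-bla HeLa cells plated overnight, then exposed to Tox21 compounds (23 nL in DMSO) for 5 h at 37 C. After the bla reporter read, CellTiter-Glo was added in the same wells and luminescence read after 30 min at room temperature.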

A short description of assay [15]: qHTS assay for small molecule activators of the heat shock response signaling pathway (AID 743210; active means well fitted activation curve with a large enough effect in the signal ratio in the repeat runs, with a control signal flat, not every such curve was filed as active; the % refers to the signal ratio;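 further: HeLa cells with beta-lactamase reporter driven by heat shock elements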). The following applies: HeLa HSE-bla reporter, beta-lactamase ratio, 5 h; series mostly up to 62.6 µM. The essentials: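 HeLa HSE-bla cells, overnight plating; cpd in DMSO 5 h, 37 C; LiveBLAzer B/G FRET substrate 2.5 h RT; fluorescence intensity read.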
For assay [16], the target named is Estrogen receptor (Homo sapiens) (UniProt P03372). The assay can be described thus: qHTS assay to identify small molecule antagonists of the estrogen receptor alpha (ER-alpha) signaling pathway (AID 743069; active means well fitted curve in the direction sought with a large enough effect in the signal ratio in the repeat runs, not every such curve was filed as active; the % refers to the signal ratio). The following applies: HEK293 ER-alpha-UAS-bla, beta-lactamase ratio, antagonist mode; series mostly up to 69.4 µM. The method, boiled down: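 ER-alpha-UAS-bla GripTite HEK293 line; 2% charcoal-stripped FBS overnight; plated, 4 hr 37C/5% CO2; cpd in DMSO + 17beta-estradiol, 18 hr 37C; LiveBLAzer B/G FRET substrate 2 hr RT; fluorescence intensity.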

Assay [17] can be described thus: qHTS assay to identify small molecule antagonists of the estrogen receptor alpha (ER-alpha) signaling pathway using the BG1 cell line (AID 743080; calls by dose curve; further: nearly all actives have a fitted effect of over 25% in size). The following applies: BG1Luc4E2 ERE-luciferase antagonist mode, luminescence; series mostly up to 70.3 µM. The method, boiled down: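 Antagonist mode: compounds in DMSO were pinned onto BG1-Luc-4E2 cells alongside 17beta-estradiol agonist, incubated 21.5 h, and ERE-driven luciferase measured with ONE-Glo. Cytotoxicity was multiplexed using CellTiter-Fluor fluorescence.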

A short description of assay [18]: qHTS assay for small molecule agonists of the antioxidant response element (ARE) signaling pathway (AID 743202; active means well fitted activation curve with a large enough effect in the signal ratio in the repeat runs, not every such curve was filed as active; the % refers to the signal ratio). The following applies: HepG2 ARE-bla reporter, beta-lactamase FRET, 16 h; series mostly up to 73.3 µM. The essentials: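 Quantitative high-throughput format in HepG2 cells bearing an integrated ARE-beta-lactamase reporter. Compound exposure lasted 16 h at 37 C, and fluorescence was read 2 h after adding LiveBLAzer B/G substrate at room temperature.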
On the % scale 0 is the no-effect control and ±100 the full control effect.

Sequence of Estrogen receptor (Homo sapiens) (P03372 whole entry, looked up): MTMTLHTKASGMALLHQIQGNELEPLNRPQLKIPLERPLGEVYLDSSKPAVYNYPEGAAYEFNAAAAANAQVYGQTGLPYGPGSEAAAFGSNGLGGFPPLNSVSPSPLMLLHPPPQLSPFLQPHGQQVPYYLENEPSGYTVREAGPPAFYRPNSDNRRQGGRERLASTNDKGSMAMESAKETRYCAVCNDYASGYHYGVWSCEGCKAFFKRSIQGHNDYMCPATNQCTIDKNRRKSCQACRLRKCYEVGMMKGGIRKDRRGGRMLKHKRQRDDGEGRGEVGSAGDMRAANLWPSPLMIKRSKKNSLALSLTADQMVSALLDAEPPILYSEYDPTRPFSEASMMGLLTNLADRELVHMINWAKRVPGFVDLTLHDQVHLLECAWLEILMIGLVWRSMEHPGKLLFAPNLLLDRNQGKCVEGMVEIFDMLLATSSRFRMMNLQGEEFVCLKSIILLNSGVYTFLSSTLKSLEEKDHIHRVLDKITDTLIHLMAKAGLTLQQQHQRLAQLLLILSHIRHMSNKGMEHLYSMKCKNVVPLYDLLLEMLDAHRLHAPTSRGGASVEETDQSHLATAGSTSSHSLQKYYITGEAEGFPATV
Sequence of Aromatase (Homo sapiens) (P11511 whole entry, looked up): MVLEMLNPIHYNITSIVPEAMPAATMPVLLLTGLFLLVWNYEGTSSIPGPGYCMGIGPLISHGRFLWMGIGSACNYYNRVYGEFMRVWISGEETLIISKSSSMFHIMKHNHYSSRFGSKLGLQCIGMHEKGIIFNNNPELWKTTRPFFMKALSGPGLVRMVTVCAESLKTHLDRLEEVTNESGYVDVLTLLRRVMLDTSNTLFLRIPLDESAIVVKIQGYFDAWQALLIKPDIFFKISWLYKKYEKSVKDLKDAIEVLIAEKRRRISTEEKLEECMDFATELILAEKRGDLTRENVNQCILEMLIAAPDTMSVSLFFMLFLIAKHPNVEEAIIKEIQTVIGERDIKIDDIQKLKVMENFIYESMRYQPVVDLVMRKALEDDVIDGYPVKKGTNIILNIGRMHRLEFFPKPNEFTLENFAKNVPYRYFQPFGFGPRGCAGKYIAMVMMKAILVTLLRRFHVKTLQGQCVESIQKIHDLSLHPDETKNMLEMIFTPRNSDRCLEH
Sequence of Peroxisome proliferator-activated receptor gamma (Homo sapiens) (P37231 whole entry, looked up): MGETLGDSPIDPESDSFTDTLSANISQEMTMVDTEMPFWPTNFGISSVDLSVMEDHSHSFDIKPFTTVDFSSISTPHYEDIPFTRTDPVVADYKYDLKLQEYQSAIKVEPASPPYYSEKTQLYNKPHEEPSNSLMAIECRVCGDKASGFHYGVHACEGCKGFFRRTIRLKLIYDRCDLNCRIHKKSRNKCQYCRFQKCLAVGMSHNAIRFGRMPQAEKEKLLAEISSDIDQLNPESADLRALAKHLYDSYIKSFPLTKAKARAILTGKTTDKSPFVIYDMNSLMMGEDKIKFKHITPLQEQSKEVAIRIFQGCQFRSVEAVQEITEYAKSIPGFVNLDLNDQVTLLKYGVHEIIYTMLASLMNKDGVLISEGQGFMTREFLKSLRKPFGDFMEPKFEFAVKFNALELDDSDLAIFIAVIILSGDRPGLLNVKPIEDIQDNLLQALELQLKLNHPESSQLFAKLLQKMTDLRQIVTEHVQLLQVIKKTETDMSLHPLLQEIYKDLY
Sequence of Aryl hydrocarbon receptor (Homo sapiens) (P35869 whole entry, looked up): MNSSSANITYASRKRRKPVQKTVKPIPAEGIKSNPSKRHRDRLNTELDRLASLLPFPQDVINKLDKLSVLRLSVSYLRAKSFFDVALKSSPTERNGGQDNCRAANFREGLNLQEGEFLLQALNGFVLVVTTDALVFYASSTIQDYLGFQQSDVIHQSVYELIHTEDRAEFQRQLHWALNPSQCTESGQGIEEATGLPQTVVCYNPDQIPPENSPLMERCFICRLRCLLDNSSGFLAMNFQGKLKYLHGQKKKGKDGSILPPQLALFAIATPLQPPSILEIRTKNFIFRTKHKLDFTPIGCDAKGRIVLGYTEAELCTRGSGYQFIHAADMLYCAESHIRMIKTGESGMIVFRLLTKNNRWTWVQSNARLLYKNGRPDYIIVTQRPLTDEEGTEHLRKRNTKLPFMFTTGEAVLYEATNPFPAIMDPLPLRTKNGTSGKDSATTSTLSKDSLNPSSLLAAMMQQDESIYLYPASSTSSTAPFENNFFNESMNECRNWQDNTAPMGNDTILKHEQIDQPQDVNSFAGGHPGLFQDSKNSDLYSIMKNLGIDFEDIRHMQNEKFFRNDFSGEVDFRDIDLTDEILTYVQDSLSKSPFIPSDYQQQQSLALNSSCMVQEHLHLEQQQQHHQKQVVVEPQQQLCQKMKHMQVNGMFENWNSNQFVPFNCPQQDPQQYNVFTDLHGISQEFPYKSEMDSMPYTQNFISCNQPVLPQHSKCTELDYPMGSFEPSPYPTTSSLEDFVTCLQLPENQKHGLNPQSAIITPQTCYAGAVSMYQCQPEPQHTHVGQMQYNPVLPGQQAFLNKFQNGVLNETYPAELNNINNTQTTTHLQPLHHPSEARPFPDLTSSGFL

Turning to `COc1ccc(N=[N+]([O-])c2ccc(OC)cc2)cc1`, the Potency result (in [1]; in assay [2]; in assay [4]; with Aromatase (Homo sapiens); in assay [7]; in assay [9]) was “inactive” each time. In addition, the Potency entry in assay [12] is “inactive”. Also, the outcome in assay [3], in assay [6], in assay [10], in [11], in assay [13] and in [14] was inactive. The result in [15] was inactive. The Potency in assay [5] was 0.0679 µM (active); in [8], 9.59 µM (active).

On to `COC[C@H](c1ccc(C(F)(F)F)cc1)N1CCN(C2(C)CCN(C(=O)c3c(C)ncnc3C)CC2)C[C@H]1C`, for which the Potency entry in assay [1], in assay [2], in assay [16], in assay [4], in assay [5] and in [17] was “inactive” each time. The Potency result in assay [7], in [8] and in assay [9] was “inactive” in each case. Moreover, the call in assay [3], in assay [10], in assay [13], in [14] and in [15] was inactive.

For `C=C(C)[C@@H]1CCC2=CC(=O)C[C@@H](C)[C@]2(C)C1`, the Potency entry in [1], in assay [2], in assay [16], in assay [4], in assay [5] and in assay [17] was “inactive” each time. Also, the Potency entry in assay [7], in assay [8], in assay [9] and in [18] was “inactive” each time. The result in assay [3], in [6], in assay [10], in [11], in assay [13] and in assay [14] was inactive. Also, in assay [15], the outcome was inactive.

With `Cc1ccccc1Br`, the Potency result (in assay [1]; in the assay with Aromatase (Homo sapiens); in assay [7]; in assay [8]; in assay [9]; in assay [12]) was “inactive” each time. In [18], the Potency result is “inactive”. In addition, the outcome in assay [3], in [6], in [10], in assay [11], in [13] and in assay [14] was inactive. The result in [15] was inactive.

Turning to `C=C(C)[C@H]1CC=C(C)CC1`, the Potency entry (in [1]; in assay [16]; in assay [4]; in [5]; in assay [17]; with Aromatase (Homo sapiens)) was “inactive” throughout. The Potency result in [7], in assay [8], in assay [9], in assay [12] and in [18] was “inactive” in each case. The result in assay [3], in assay [6], in assay [13], in [14] and in [15] was inactive.

Take `COC(=O)[C@H]1[C@H]2C[C@@H]3c4[nH]c5cc(OC)ccc5c4CCN3C[C@H]2C[C@@H](OC(=O)COc2ccc(OC)cc2)[C@@H]1OC`: the Potency result (in [1]; in assay [4]; in [5]; in assay [17]; in the assay with Aromatase (Homo sapiens); in [7]) was “inactive” in each case. Further, the Potency result in [9], in assay [12] and in assay [18] was “inactive” each time. For the same molecule, the outcome in assay [3], in [6], in [13] and in [14] was inactive.

As for `CCN1CCCC(OC(=O)C(c2ccccc2)c2ccccc2)C1` (stereo unspecified), in assay [1], the Potency is 12.7 µM (active). Also, the Potency result (in assay [2]; in assay [16]; in [4]; in assay [5]; in assay [17]; with Aromatase (Homo sapiens)) was “inactive” each time. The Potency entry in assay [8], in assay [9], in assay [12] and in assay [18] was “inactive” in each case. Also, the result in assay [3], in assay [10], in assay [11], in assay [13], in assay [14] and in [15] was inactive.

As for `FC(F)(F)C(F)(F)C(F)(F)C(F)(F)C(F)(F)C(F)(F)C(F)(F)C(F)(F)C(F)(F)C(F)(F)F`, in assay [1], the activity change, negative = cytotoxic was 12.8% [at 8.44 µM]. For the same molecule, the activation in assay [2] was 0.424% [at 8.08 µM]; in assay [8], 0.197% [at 8.47 µM]; in assay [10], -0.797% [at 7.08 µM]; in [18] it was 0.659% [at 8.36 µM]; in assay [15] it was 2.05% [at 5.95 µM]. Further, in assay [3], the activity, negative = cytotoxicity was -10% [at 6.72 µM]. In addition, the results for the activity change, negative = cytotoxicity in assay [6], in assay [7] and in assay [14] were 7.45% [at 8.47 µM], 5.22% [at 8.47 µM] and 3.17% [at 5.95 µM], respectively. In addition, the activity, negative = inhibition with Aromatase (Homo sapiens) is 1.74% [at 8.47 µM]. Further, the results for the viability change, negative = cytotoxic in [9] and in assay [13] were 24.8% [at 8.47 µM] and 0.46% [at 8.36 µM], respectively. For the same molecule, in assay [11], the ratio activity, negative = inhibition was -8.26% [at 5.95 µM].

Values taken from PubChem BioAssay (Tox21).
